# Bioassay records: PubChem BioAssay, National Center for Advancing Translational Sciences (NCATS)
# LDHA block: qHTS assay for inhibitors of human lactate dehydrogenase | purified LDHA, NADH/diaphorase-resazurin fluorescence; active compounds read low | L-lactate dehydrogenase A chain (Homo sapiens), P00338 | 480,000 tested, 0.15% active | AID 1347041, 2019 | activity change, % (values are at about 110 or 230 µM); in the data active means activity change below about -30%; inconclusive means mostly about -25% to -30%;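 further: plate controls were DMSO wells for no effect and wells without enzyme for full effect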
#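 Human LDH5 at 2 nM final in Tris HCl pH 7.4 with 0.06 mM NADH and 0.2 mM pyruvate, reacted 5 minutes at room temperature. Remaining NADH coupled via diaphorase/resazurin; resorufin fluorescence read at 0 and 20 minutes, normalized to enzyme-free and DMSO wells.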
# IL-1B inflam inh: qHTS for Inhibitors of Inflammasome Signaling: IL-1-beta AlphaLISA Primary Screen | THP-1 LPS/ATP IL-1B secretion, AlphaLISA, 16 h; active compounds read low | activity change, % at 57.5 µM | 360,000 tested, 4.7% active; in the data active means activity change below about -50%; inconclusive means mostly about -30% to -49%
#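 THP-1 cells pretreated 1 hr with compounds (up to 57.5 uM final), then stimulated with LPS (250 ng/mL final) plus ATP (1.25 mM final); secreted IL-1B measured by AlphaLISA after 16 hr, decreased signal indicating inhibition.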
# RORg inh: qHTS for inhibitors of ROR gamma transcriptional activity; AID 2551, 2010; 310,000 tested, 5.4% active; Drosophila S2 Gal4-RORgamma UAS-luciferase reporter, 20 h; Potency, µM (series often up to 53.6 µM), inactives show at the highest dose activity change, negative = inhibition, actives largely listed as inhibitors; Nuclear receptor ROR-gamma (Mus musculus), P51450; further: potency means the concentration at half of the fitted maximal effect; nearly all actives have a fitted effect of over 60% in size
# Target sequence (P51450 whole entry, looked up, the tested form may be a part): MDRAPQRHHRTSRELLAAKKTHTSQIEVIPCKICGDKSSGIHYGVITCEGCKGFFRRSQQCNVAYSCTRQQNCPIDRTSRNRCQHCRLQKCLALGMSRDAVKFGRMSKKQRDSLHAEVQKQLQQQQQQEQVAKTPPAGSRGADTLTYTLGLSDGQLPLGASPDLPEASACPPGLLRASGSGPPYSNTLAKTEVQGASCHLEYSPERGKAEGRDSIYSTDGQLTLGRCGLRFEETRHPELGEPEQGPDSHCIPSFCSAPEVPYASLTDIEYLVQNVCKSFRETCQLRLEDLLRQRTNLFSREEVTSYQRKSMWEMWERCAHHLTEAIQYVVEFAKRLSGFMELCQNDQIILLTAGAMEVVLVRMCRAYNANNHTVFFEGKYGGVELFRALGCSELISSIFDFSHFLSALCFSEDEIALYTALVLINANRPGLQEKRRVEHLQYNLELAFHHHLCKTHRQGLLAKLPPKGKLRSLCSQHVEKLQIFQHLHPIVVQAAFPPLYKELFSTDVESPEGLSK
#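 Drosophila S2 cells stably expressing Gal4-DBD/mouse RORγ fusion under metallothionein promoter plus UAS-luciferase; compound 1 h, then 700 uM CuSO4 induction for 20 h at ambient temperature; inhibition read as reduced luminescence.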
# VP16 counter: VP16 counterscreen qHTS for inhibitors of ROR gamma transcriptional activity. Drosophila S2 Gal4-VP16 UAS-luciferase, luminescence, 20 h. Potency, µM (titrated, usually from 53.6 µM), for the others: at the top dose activity, negative = inhibition, most hits filed as inhibitors. 310,000 tested, 3.5% active. AID 2546, 2010;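 further: Gal4-VP16 expression switched on by copper sulfate through the metallothionein promoter; potency means the concentration at half of the fitted maximal effect; nearly all actives have a fitted effect of over 50% in size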
# DT40 TDP1 CPT: qHTS for Inhibitors of human tyrosyl-DNA phosphodiesterase 1 (TDP1): qHTS in cells in presence of CPT; chicken DT40 Tdp1-/-;hTDP1 cells + 20 nM CPT, ATP luminescence, 48 h; Potency, µM (doses to about 46.2 µM), inactives show at the top dose activity change, negative = growth inhibition, most hits filed as inhibitors; 420,000 tested, 12% active; AID 686979, 2013; further: potency means the concentration at half of the fitted maximal effect; nearly all actives have a fitted effect of over 55% in size
#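 Chicken DT40 Tdp1-/- cells complemented with human TDP1, 400 cells/well, exposed to compounds plus 20 nM camptothecin for at least 48 h at 37 C; viability read as ATP content by CellTiter-Glo luminescence.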
# DT40 TDP1 no CPT: qHTS for Inhibitors of human tyrosyl-DNA phosphodiesterase 1 (TDP1): qHTS in cells in absence of CPT; 420,000 tested, 15% active; AID 686978, 2013; Potency, µM (doses to about 46.2 µM), for inactives: top-dose activity change, negative = growth inhibition, actives largely listed as inhibitors; DT40 Tdp1-/- hTDP1 cells, no CPT, ATP luminescence, 48 h; further: potency means the concentration at half of the fitted maximal effect; nearly all actives have a fitted effect of over 55% in size
#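 DT40 Tdp1-/-;hTDP1 cells, no CPT (DMSO vehicle only), 400 cells/well; compounds pin-transferred; ≥48 hr, 37 °C; CellTiter-Glo 30 min RT dark, luminescence read.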
# Active calls of the source: *; u = inconclusive; x = no result given; [ ] = dose if it differs, or a comment. The list is not random: actives were taken first. Their share in the collection is about 18%. Unless noted, the call rests on the fitted dose curve; in most records, active means well fitted curve in the direction sought with a large enough effect; inconclusive means small, poorly fitted or top-dose-only effect, or another doubt; inactive means no such curve, though single readings can be large; an effect the other way counts as inactive or inconclusive. Unless noted, on the % scale 0 is the no-effect control and ±100 the full control effect.
SMILES,LDHA block,IL-1B inflam inh,RORg inh,VP16 counter,DT40 TDP1 CPT,DT40 TDP1 no CPT
O=C1CC(N2CCCN(C3CC(=O)N(c4ccc(F)cc4)C3=O)CC2)C(=O)N1c1ccc(F)cc1 (configuration not stated),-5.5,1.7,17.8µM*,u,u,u
COc1ccccc1NC(=S)N(C(C)C)C(C)c1ccccn1 (configuration not stated),-2.3,-4.6,12.6µM*,-3.6%[10 µM],u,u
O=C1CCc2cc(S(=O)(=O)NCc3ccccc3Cl)cc3c2N1CCC3,9.4,x,x,x,x,x
Cc1cc(C)cc(OCCSc2nc3ccc(NC(=O)c4ccc5c(c4)OCO5)cc3s2)c1,-3.1,x,x,x,u,5.17µM*
Cc1cccc(C(=O)N2CCC(=O)N([C@H](COCc3cccc(Cl)c3)Cc3ccccc3)CC2)c1,1.2,-11.0,14.9%,-1.9%,23.1µM*,18.4µM*
O=C(c1cccc(N2CCCC2=O)c1)N1CCN(c2ccc(F)cc2)CC1,-0.4,3.5,-7.6%,3.1%,3.7%,17.2%
CN(C)C(=O)COC(=O)c1ccc2ccccc2n1,4.5,x,x,x,x,x
Cc1ccc(/C(N)=N/OC(=O)c2cc(-c3ccccc3)nc3ccccc23)cc1,2.1,5.2,-3.6%,-15.5%,-28.2%,u
Cc1ccccc1-c1noc(-c2ccc(NCC3CCCO3)c([N+](=O)[O-])c2)n1 (configuration not stated),-4.0,x,x,x,3.26µM*,2.06µM*
CCOc1ccc(-c2noc(-c3cc(-c4ccco4)n[nH]3)n2)cc1,17.4,x,x,x,x,x
Cc1ccnc(NC(=O)c2ccc(C(=O)c3ccccc3)cc2)c1,-2.3,-16.9,x,x,18.4µM*,20.6µM*
COc1cc(CNc2ccc3[nH]c(=O)[nH]c3c2)ccc1OCc1ccc(Cl)cc1,0.3,-2.2,2.82µM*,u,u,u
O=C(NCCc1ccccc1)C(=O)NCC(c1cccs1)S(=O)(=O)c1cccs1 (configuration not stated),-9.5,x,x,x,16.4µM*,u
COC(=O)[C@@H](C)NC(=O)NCCCCCO,0.5,x,x,x,x,x
CCOC(=O)c1cc(-c2ccccc2)n(CCC(=O)Nc2cc(OCC)ccc2OCC)c1C,3.1,x,x,x,16.4µM*,u
CCOc1ccc(N/C(N)=N/c2nc(C)cc(C)n2)cc1,-5.2,-3.1,x,x,20.6µM*,25.9µM*
O=C(Cc1c(F)cccc1Cl)Nc1cc(S(=O)(=O)N2CCCCC2)ccc1N1CCOCC1,-1.8,-15.6,-1.0%,0.6%,u,16.4µM*
Nc1ncnc2c1cnn2-c1ccccc1,-9.9,11.6,2.1%,6.2%,5.2%,2.5%
CCc1nc2ccc(C(=O)N3CCN(c4cccc(C(F)(F)F)c4)CC3)cc2nc1CC,-0.3,-18.4,29.7%,1.2%,u,u
CCOc1cccc(C2CC(=O)NC3=C2C(=O)CC(C)(C)C3)c1 (configuration not stated),-7.9,x,x,x,x,x
COc1ccc(/C=C/c2cc(-c3ccc(C)cc3)o[n+]2C)cc1,-1.7,-119.9*,u,12.6µM*,0.259µM*,0.259µM*
CN(Cc1ccccc1)C(=O)NC1CCCC(C(F)(F)F)C1 (configuration not stated),9.9,x,x,x,x,x
Cc1nc(NC(=O)CC(C)C)sc1-c1csc(Nc2ccc(Cl)cc2Cl)n1,-1.1,7.4,20.8%,-5.2%,u,18.4µM*
O=C(Nc1ccccc1Oc1ccccc1)c1ccoc1,9.7,x,x,x,x,x
CCc1ccc(NC(=O)C(C#N)=C2CCCCC2)cc1,4.4,x,x,x,x,x
